High-throughput results: PubChem, Johns Hopkins Ion Channel Center
KCNQ2 enhance – potentiators of rat KCNQ2 potassium channel; Potassium voltage-gated channel subfamily KQT member 2 (Rattus norvegicus), O88943; AID 2239, 2010; CHO-K1 KCNQ2, FluxOR thallium flux fluorescence; active compounds read high; 0.54% of 310,000 active; B-score at 10 µM;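 active = fluorescence ratio B-score at least 3 SD of library B-scores, with initial fluorescence B-score within 3 of them, cut at about 5.3 in these data; same plate scores as AID 2156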;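 note: B-score of peak minus minimum over baseline fluorescence ratio after K+ and Tl+ stimulus; positive B-score means potentiation of KCNQ2 with more thallium influx and brighter signal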
KCNQ2 inh – rat KCNQ2 potassium channel inhibitors, primary screen, cell-based, CHO-K1, FluxOR thallium flux, B-score; 20 min; active compounds read low; B-score at 10 µM; 1.1% of 310,000 active; AID 2156, 2009;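 active = fluorescence ratio B-score at most minus 3 library SDs, with starting brightness B-score within 2 library SDs, cut at about -5.5 in these data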
Kir21 conf inh – mouse Kir2.1 channel blockers, retest, confirmation, cell-based, FluxOR thallium flux, duplicate | Tl flux remaining, % of negative control (active compounds read low), % at 10 µM | shares compounds with KCNQ2 enhance | 41% of 2,300 active | Kir2.1-expressing cells, FluxOR thallium flux fluorescence; active compounds read low;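 active = Primary-screen hit whose thallium flux fell at least 3 control SD below untreated wells in both duplicates, with normal baseline fluorescence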;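 note: 0% = blank wells without stimulus and 100% = stimulated no-compound controls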
HEK293 Tl flux – counter-screen for Kir2.1 inhibitors: effect in parental HEK293 cells; shares compounds with KCNQ2 enhance; FluxOR thallium flux fluorescence; 0% = unstimulated blank wells; FluxOR signal as % of negative control (100 = no effect), % at 10 µM; 19% of 2,300 active; AID 2105;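 active = dye signal at least 3 control SD above or below untreated wells in both duplicates, raw fluorescence within 3, either direction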;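 note: percent is based on the flux ratio of peak minus minimum fluorescence over baseline F0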
CHO-K1 Tl ctr – nonspecific thallium flux increase in parental CHO-K1, confirmation, counter-screen for KCNQ2 potentiator project, cell-based, FluxOR thallium flux, duplicate. activity increase over 3SD of controls, % at 10 µM. parental CHO-K1 cells, FluxOR thallium flux fluorescence; zero = vehicle mean+3SD, 100% = vehicle-minus-blank window. shares compounds with KCNQ2 enhance. AID 2282, 2010. 43% of 1,200 active;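 active = signal rise of at least 3 SD above the untreated control mean, in both duplicate wells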;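 note: counter screen of KCNQ2 potentiator hits so any rise reflects channel-independent effects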
KCNQ1 sel pot – human KCNQ1 channel potentiation off-target, confirmation, selectivity assay for KCNQ2 potentiator project, cell-based, CHO, FluxOR thallium flux; CHO KCNQ1 stable, FluxOR thallium flux fluorescence; beyond 3SD, as % of vehicle-control signal; 28% of 1,200 active; activation over 3SD threshold, % at 10 µM; shares compounds with KCNQ2 enhance; AID 2283, 2010;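 active = fluorescence ratio rise of at least 3 SD of vehicle wells above their mean, in both replicate wells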;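 note: 0% = vehicle mean plus 3 SD and 100% = vehicle minus unstimulated blank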
KCNQ2 pot confirm – rat KCNQ2 channel potentiators, confirmation, cell-based, CHO, FluxOR thallium flux, duplicate; shares compounds with KCNQ2 enhance; CHO-KCNQ2 cells, FluxOR thallium flux fluorescence; potentiation, less the hit threshold, % at 10 µM; 68% of 1,200 active; AID 2287, 2010;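 active = fluorescence ratio rising 3 SD or more over the vehicle control mean in both replicates, plus primary screen hit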;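 note: peak minus minimum thallium fluorescence divided by baseline after K/Tl stimulus; 0% = vehicle mean plus 3 SD and 100% = vehicle minus unstimulated blank difference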
Kir2-1 sel – mouse Kir2.1 channel activation off-target, confirmation, selectivity assay for KCNQ2 potentiator project, cell-based, HEK293, FluxOR thallium flux; shares compounds with KCNQ2 enhance; HEK293 Kir2.1, FluxOR thallium flux fluorescence; activity over 3SD threshold, % at 10 µM; 2% of 1,200 active;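 active = fluorescence ratio rise of at least 3 SD above the vehicle-control mean, seen in both replicates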;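 note: 0% = vehicle mean plus 3 SD and 100% = vehicle minus no-stimulus blank window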
KCNQ2 W236L MoA – potentiators of retigabine-insensitive KCNQ2 W236L, mechanism study for KCNQ2 potentiator project, cell-based, rat KCNQ2 W236L, CHO, automated patch clamp. AID 2558, 2010. shares compounds with KCNQ2 enhance. 10% of 940 active. current increase over 3SD of negative controls (%), active compounds read high, % at 25 µM. automated patch clamp current;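 active = current increase at least 3 SD of the untreated controls above them in both duplicate recordings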
Target sequence (O88943 whole entry W236L, looked up): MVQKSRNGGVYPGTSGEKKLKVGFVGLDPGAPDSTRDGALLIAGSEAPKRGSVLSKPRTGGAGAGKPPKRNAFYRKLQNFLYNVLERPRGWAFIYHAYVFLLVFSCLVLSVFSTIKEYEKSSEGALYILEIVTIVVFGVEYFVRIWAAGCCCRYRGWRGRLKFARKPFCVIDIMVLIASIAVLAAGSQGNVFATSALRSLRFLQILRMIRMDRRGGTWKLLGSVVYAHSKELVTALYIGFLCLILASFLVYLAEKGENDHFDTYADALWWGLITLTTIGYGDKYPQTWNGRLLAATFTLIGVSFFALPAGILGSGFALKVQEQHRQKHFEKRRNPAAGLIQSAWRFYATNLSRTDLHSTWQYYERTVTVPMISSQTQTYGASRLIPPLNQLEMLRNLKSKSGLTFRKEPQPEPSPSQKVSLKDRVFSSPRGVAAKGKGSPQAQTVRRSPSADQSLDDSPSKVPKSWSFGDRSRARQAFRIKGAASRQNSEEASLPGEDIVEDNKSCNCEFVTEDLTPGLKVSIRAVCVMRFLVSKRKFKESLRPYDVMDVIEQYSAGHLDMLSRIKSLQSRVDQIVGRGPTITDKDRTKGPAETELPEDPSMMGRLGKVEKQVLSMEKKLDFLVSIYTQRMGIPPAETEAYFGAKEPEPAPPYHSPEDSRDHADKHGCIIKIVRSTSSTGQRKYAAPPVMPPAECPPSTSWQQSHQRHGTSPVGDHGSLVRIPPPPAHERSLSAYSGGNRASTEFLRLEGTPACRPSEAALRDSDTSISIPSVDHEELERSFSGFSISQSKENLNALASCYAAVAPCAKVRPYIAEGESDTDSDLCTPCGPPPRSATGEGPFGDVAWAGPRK
Numbers without * were called inactive; i = inactive; nt = no result shown. Shown are actives, neighbours in structure and some others; about 1.6% of the full set was active somewhere.

SMILES	KCNQ2 enhance	KCNQ2 inh	Kir21 conf inh	HEK293 Tl flux	others
Cc1csc(NC(=O)c2nn(C)c(C)c2[N+](=O)[O-])n1	nt	i	nt	nt
Cc1ccc(N(C)S(=O)(=O)c2c(C)noc2/C=C/N(C)C)cc1	0.38	i	nt	nt
O=C(OCc1cccc([N+](=O)[O-])c1)c1ccncc1	6.58*	i	i	141.5%*	CHO-K1 Tl ctr=-4.8;KCNQ1 sel pot=-19.4;KCNQ2 pot confirm=1.0*;Kir2-1 sel=-33.3;KCNQ2 W236L MoA=i
O=Cc1ccc(-c2ccccc2OC(F)(F)F)o1	6.56*	i	i	i	CHO-K1 Tl ctr=-6.2;KCNQ1 sel pot=-15.8;KCNQ2 pot confirm=-7.1;Kir2-1 sel=-17.6
Cc1cccc(NC(=O)CSc2nccn2Cc2ccco2)c1C	nt	i	nt	nt
COc1ccc(C(C)C)cc1S(=O)(=O)N1CCC(C(=O)N2CCN(C)CC2)CC1	nt	i	nt	nt
COc1ccc(C(=O)CC2(C(=O)O)CCCCC2)cc1	0.45	i	nt	nt
CCOc1c(Cl)cc(C(=O)Nc2ccccc2-c2ccccc2)cc1Cl	nt	i	nt	nt
CCCN1C(=O)/C(=C/c2ccco2)SC1=Nc1ccc(OC)cc1	nt	i	nt	nt
Cc1ccccc1C(=O)c1cccn1CC(=O)NCC(C)c1ccccc1 (stereo not given)	0.69	i	65.5%*	i
CC(C)(C)[C@H]1C=C(C(=O)Nc2ccccc2)O[C@@H](OCCCCO)C1	2.21	i	nt	nt
COc1ccc(Nc2c3c(nc4ccccc24)CCC3)cc1	nt	i	42.0%*	i
C=CCNc1nc2c(c(=O)[nH]c(=O)n2C)n1CC(O)COc1ccc2ccccc2c1 (stereo not given)	1.54	i	nt	nt
O=C(Nc1ccc(CSc2ccccc2)cc1)c1ccco1	6.94*	i	i	i	CHO-K1 Tl ctr=75.8*;KCNQ1 sel pot=-13.2;KCNQ2 pot confirm=-1.5;Kir2-1 sel=-45.6;KCNQ2 W236L MoA=i
COc1ccccc1CNCc1cc(OC)c(OC)cc1OC	0.12	i	nt	nt
COc1ccc(CCNC(=O)COc2ccc(N(C)S(=O)(=O)c3ccc(Cl)cc3)cc2)cc1	-6.47	-6.47*	i	i
COc1ccccc1CNC(=O)c1sccc1-c1ccccc1	nt	i	74.0%*	i
CN(C)CCCN1c2ccccc2CCc2ccc(Cl)cc21	nt	i	41.0%*	i
NS(=O)(=O)c1cccc(NC(=O)Cn2cc(C(F)(F)F)cc(Cl)c2=O)c1	nt	i	nt	nt
N#Cc1c(C(F)(F)F)cc(-c2ccc(Cl)cc2)[nH]c1=O	6.47*	i	i	i	CHO-K1 Tl ctr=0.0*;KCNQ1 sel pot=-12.3;KCNQ2 pot confirm=10.8*;Kir2-1 sel=-38.4;KCNQ2 W236L MoA=i
COCCCNC(=O)c1ccccc1Oc1ccccc1	nt	i	nt	nt
C=CCNS(=O)(=O)c1cc2c3c(c1)CCN3C(=O)CC2	nt	i	nt	nt
COc1ccc(C(=O)Nn2c(SCc3cccc([N+](=O)[O-])c3)nc3ccccc3c2=O)cc1	nt	i	nt	nt
COc1cccc(CC(=O)N2CCC(n3nccc3NC(=O)C3CCOC3)CC2)c1 (stereo not given)	nt	i	nt	nt
COc1ccc(C(=O)NC(CCSC)C(=O)N2CCCCCC2)cc1 (stereo not given)	nt	i	nt	nt
SMILES	KCNQ2 enhance	KCNQ2 inh	Kir21 conf inh	HEK293 Tl flux	others
COc1cc(NC(=O)CSc2ncnc3sc4c(c23)CCC(C)C4)c(C(=O)O)cc1OC (stereo not given)	19.2*	i	i	417.0%*	CHO-K1 Tl ctr=-7.2;KCNQ1 sel pot=35.6*;KCNQ2 pot confirm=94.5*;Kir2-1 sel=-4.8;KCNQ2 W236L MoA=i
COC(=O)c1cn(C(=O)c2ccc(F)cc2)c2ccccc12	nt	i	nt	nt
CCCCn1c(=N)n(CC(=O)c2ccco2)c2ccccc21	2.24	i	nt	nt
CCOC(=O)c1nnn(-c2nonc2N)c1CSc1ccccc1	0.21	i	nt	nt
Cn1c(NN)nc2c1c(=O)n(Cc1ccccc1)c(=O)n2C	nt	i	nt	nt
C=C(C)c1cccc(C(C)(C)NC(=O)Nc2cc(C)ccc2OC)c1	1.95	i	nt	nt
O=C(NC(=S)NCc1ccccc1)c1ccc(Br)o1	13*	i	i	330.0%*	CHO-K1 Tl ctr=-11.2;KCNQ1 sel pot=-19.4;KCNQ2 pot confirm=52.7*;Kir2-1 sel=-31.4;KCNQ2 W236L MoA=i
CCOC(=O)c1c(C)[nH]c(C(=O)OCC(=O)NC2(C#N)CCCCC2)c1C	nt	i	nt	nt
CN(C)CC/C=C1/c2cc(F)ccc2Sc2ccc(Cl)cc21	nt	i	25.0%*	i
CCOC(=O)N1CCN(C(=O)CN(c2cccc(OC)c2)S(C)(=O)=O)CC1	nt	i	nt	nt
Clc1ccc(CNC2CCN(Cc3ccccc3)CC2)cc1	nt	i	28.0%*	i
COCCCN(C(=O)C(C)Oc1ccc(Br)cc1)c1c(N)n(Cc2ccccc2)c(=O)[nH]c1=O (stereo not given)	0.03	i	nt	nt
O=C(Nc1cc(Br)c(O)c(Br)c1)c1cccc(NC(=O)c2ccco2)c1	2.77	i	nt	nt
CC(C(=O)N1CCc2ccccc2C1)N1C(=O)c2ccccc2C1=O (stereo not given)	0.16	i	nt	nt
COc1ccc(NS(=O)(=O)c2ccc3c(c2)N(C(C)=O)CC(C)S3)c(OC)c1 (stereo not given)	nt	i	nt	nt
Cc1ccc(C)c(N=Nc2ccc(O)c3ncccc23)c1	2.4	i	nt	nt
Cc1cc(S(N)(=O)=O)c(N)c(S(N)(=O)=O)c1	0.36	i	nt	nt
CCOC(=O)c1csc(NC(=O)CN2CCOCC2)n1	nt	i	nt	nt
Cc1ccc(C(=O)Nc2ccc(N3CCOCC3)cc2N2CCOCC2)cc1	nt	i	nt	nt
Fc1ccc(-c2cc(C(F)(F)F)nc(-n3cncn3)n2)cc1	6.24*	i	i	i	CHO-K1 Tl ctr=-11.1;KCNQ1 sel pot=-11.4;KCNQ2 pot confirm=19.1*;Kir2-1 sel=-14.3;KCNQ2 W236L MoA=i
CCOC(=O)Cn1c(=N)n(Cc2ccccc2)c2ccccc21	1.5	i	nt	nt
CC(NS(=O)(=O)c1ccc(Cl)cc1)C(=O)N1CCOCC1 (stereo not given)	0.56	i	nt	nt
CC1CCN(CCCn2c(SCC(=O)Nc3ccccc3Cl)nc3ccccc3c2=O)CC1	nt	i	nt	nt
